Experimental data: PubChem BioAssay (NCI)
The panel holds about 83,000 compounds, 20% with a hit somewhere; the sample as a whole holds those more often.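 Results are percent growth after 48 hours of single-concentration exposure. 100 means growth as in untreated cells, lower positive values show inhibition; negative values down to -100 show cell death.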 Active and inactive are the calls of the source. How the source made its calls: active means growth percent below 10; inactive means the rest.

Key:
Assay in all cases: NCI-60 one-dose screen, 48 h (100 = growth as untreated, 0 = no growth, -100 = all killed)
[1] = system: NCI-H322M lung; conditions: 10 µM unless noted
[2] = system: HOP-62 NSCLC; conditions: 10 µM unless noted
[3] = system: A549/ATCC NSCLC; conditions: 10 µM unless noted
[4] = system: COLO 205 colon; conditions: 10 µM
[5] = system: K-562 leukemia; conditions: 10 µM unless noted
[6] = system: SNB-75 CNS; conditions: 10 µM unless noted
[7] = system: U251 CNS; conditions: 10 µM unless noted
[8] = system: SK-MEL-2 melanoma; conditions: 10 µM unless noted
[9] = system: ACHN renal; conditions: 10 µM unless noted
[10] = system: SR leukemia; conditions: 10 µM
[11] = system: OVCAR-5 ovarian; conditions: 10 µM unless noted
[12] = system: OVCAR-4 ovarian; conditions: 10 µM unless noted
[13] = system: SK-OV-3 ovarian; conditions: 10 µM unless noted
[14] = system: IGROV1 ovarian; conditions: 10 µM
[15] = system: HOP-92 NSCLC; conditions: 10 µM unless noted
[16] = system: NCI-H522 lung; conditions: 10 µM unless noted
[17] = system: NCI/ADR-RES ovarian; conditions: 10 µM unless noted
[18] = system: EKVX NSCLC; conditions: 10 µM unless noted

Measured: growth

C[As](=O)(O)c1ccc(C(=O)O)cc1
inactive: [1] 115% | [2] 108% | [3] 106% | [4] 115% | [5] 122% | [6] 90.2% | [7] 89.5% | [8] 99.9% | [9] 114% | [10] 118% | [11] 115% | [12] 113% | [13] 106% | [14] 120%

CCOP(=O)(OCC)Oc1ccc(Sc2ccc(OP(=O)(OCC)OCC)cc2)cc1
inactive: [2] 93.2% | [15] 79.7% | [16] 91.2% | [3] 97.5% | [4] 110% | [5] 102% | [6] 95% | [8] 94% | [10] 94.2% | [11] 105% | [12] 116% | [13] 103% | [14] 98% | [17] 93.7%

Clc1ccc(SSC(Cl)(Cl)Cl)cc1
inactive: [2] 106% | [16] 107% | [3] 100% | [4] 114% | [5] 112% | [6] 106% | [7] 98.6% | [8] 123% | [18] 108% | [9] 102% | [10] 107% | [11] 105% | [12] 108% | [13] 115% | [14] 107%

CC(=O)OC1CCC2(C)C(=CCC3C4CC(CN5CC5)C(=O)C4(C)CCC32)C1 (stereo not drawn)
inactive: [15] 92.1% | [3] 94.1% | [4] 89.2% | [6] 93.9% | [9] 76.4% | [10] 22.9% | [11] 97.7% | [12] 83.1% | [13] 98.2% | [14] 89.2% | [17] 101%
active: [16] -78.4%

CNC(=O)Oc1ccccc1-c1ccccc1
inactive: [2] 103% | [15] 101% | [16] 85.9% | [3] 96.2% | [4] 113% | [5] 99.6% | [6] 88.3% | [9] 108% | [11] 111% | [12] 110% | [13] 101% | [14] 99.3% | [17] 108%

NC(=O)OCC(CO)(c1ccccc1)c1ccccc1
inactive: [2] 94.9% | [15] 92.9% | [16] 98.8% | [3] 103% | [4] 105% | [5] 108% | [6] 89.2% | [8] 110% | [9] 98.1% | [10] 96.5% | [11] 95.3% | [12] 99.7% | [13] 99.1% | [14] 103% | [17] 108%

CC(C)(O)/C=C/C(=O)[C@](C)(O)[C@H]1[C@H](O)C[C@@]2(C)[C@@H]3CC=C4[C@@H](C=C(O)C(=O)C4(C)C)[C@]3(C)C(=O)C[C@]12C
active: [2] -64.2% | [16] -74.7% | [3] 0.767% | [5] -32.4% | [6] -86.6% | [7] -77.5% | [8] -43.6% | [18] -10.9% | [9] -29.9% | [10] -7.28% | [11] -3.44% | [12] -45.9% | [13] 5.63% | [14] -70.3%
inactive: [17] 12.2%

S=P(NC1CCCCC1)(N1CC1)N1CC1
inactive: [1] 113% | [2] 101% | [16] 106% | [5] 61.4% | [6] 93.2% | [7] 101% | [8] 114% | [18] 102% | [9] 103% | [10] 104% | [11] 104% | [13] 131% | [14] 97.3% | [17] 111%

CC1(C)CC2(CC(C)(C)c3cc(O)c(O)cc32)c2cc(O)c(O)cc21
inactive: [1] 102% | [2] 95.9% | [16] 37.4% | [3] 97.2% | [4] 102% | [6] 81.2% | [7] 92.3% | [18] 95.1% | [9] 96.1% | [10] 70.3% | [11] 93% | [12] 82% | [13] 97.1% | [14] 98.4%

NS(=O)(=O)c1nc[nH]c1[N+](=O)[O-]
inactive: [1] 110% | [16] 109% | [5] 101% | [6] 92.1% | [7] 119% | [8] 111% | [18] 117% | [9] 96.9% | [10] 102% | [11] 96.7% | [13] 101% | [14] 115% | [17] 102%

CC1=C(SCCC(=O)OCC(=O)NCCC[Te]c2ccccc2)C(=O)c2ccccc2C1=O
active: [1] -13.3% | [2] -49.1% | [16] -6.75% | [3] 0.0697% | [7] -5.81% | [8] -33.4% | [18] -3.84% | [13] -36.8% | [17] -10.5%
inactive: [4] 47.6% | [5] 10.2% | [6] 19.2% | [9] 12.4% | [12] 87.4%
